Measurements taken from PubChem BioAssay (EPA / NIEHS).
Inconclusive results are not listed. Activity calls are given as the source filed them. The calls were made as follows, unless noted: active = hit-call score of the fitted dose curve at least 0.9, where 1 is the maximum; inactive = score below 0.9.

Legend:
[1] = CCTE_Shafer_MEA_acute_AB: CCTE's Alamar Blue Assay for Cytotoxicity in the Neural Acute Assay, Shafer Lab (AID 2284069; active = hit-call score of the fitted dose curve at least 0.9, where 1 is the maximum;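 also: active compounds lower the viability signal compared with DMSO wells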)
Procedure, shortened: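 Cytotoxicity endpoint for acute MEA exposures of primary rat cortical neurons on day 13 or 15. Resazurin reduction is read fluorescently at 544/590 nm, with DMSO as the negative-control baseline.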

[2] = CCTE_Shafer_MEA_acute_LDH: CCTE's Lactate Dehydrogenase Assay for Cytotoxicity in the Neural Acute Assay, Shafer Lab (AID 2284086; active = hit-call score of the fitted dose curve at least 0.9, where 1 is the maximum;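 also: active means LDH release rises above DMSO vehicle level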)
Procedure, shortened: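 Medium from rat cortical neuron MEA cultures sampled right after the 40 min compound-exposure recording; released LDH measured by absorbance at 490 nm. Analyzed as signal gain relative to DMSO.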

[3] = UKN5_HCS_SBAD2_neurite_outgrowth: University of Konstanz (UKN) Leist Lab Neurite Outgrowth Assay in human iPSC-derived immature Dorsal Root Ganglia Neurons (UKN5) (AID 2284070); details: actives raise or lower the signal
Procedure, shortened: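 SBAD2 iPSC-derived immature peripheral neurons on Matrigel, 100.000 cells/cm2, medium with CHIR99021 (1.5 uM), SU5402 (5 uM), DAPT (5 uM); compound added 1 h post-seeding for 24 h. Calcein-AM neurite area by high-content imaging; Hoechst H-33342 viability; bidirectional fit vs DMSO.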

[4] = CCTE_Shafer_MEA_dev_AB: CCTE's Alamar Blue Assay for Cytotoxicity in the Neural Network Formation Assay, Shafer Lab (AID 2284083; active = hit-call score of the fitted dose curve at least 0.9, where 1 is the maximum;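 also: resazurin reduction fluorescence as viability of cultured neurons; twelve days of exposure from plating with re-dosing on DIV 5 and 9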)
Procedure, shortened: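 Cytotoxicity companion to the developmental MEA: primary rat cortical neurons, 12-day exposure starting day 0, compound refreshed DIV 5 and 9; resazurin fluorescence, fitted against DMSO vehicle.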

[5] = CCTE_Shafer_MEA_dev_mutual_information_norm: CCTE's Neural Network Formation Assay for Mutual Information Normalization, Shafer Lab (AID 2284091);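 as to AC50: mutual information between electrodes summarised as area under curve across four recording days; potency is for a decrease in mutual information relative to DMSO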
Procedure, shortened: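 Rat cortical cultures, 48-well MEA, continuous exposure DIV 0–12 with full media/compound change DIV 5 and 9. Readout: inter-electrode mutual information, AxIS adaptive spike detection; AUC across DIV 5/7/9/12 recordings; DMSO baseline, negative fitting direction.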

[6] = CCTE_Shafer_MEA_dev_correlation_coefficient_mean: CCTE's Neural Network Formation Assay for Mean Correlation Coefficient, Shafer Lab (AID 2284093);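 as to AC50: well mean pairwise spike train correlation integrated as AUC over recording days 5 to 12; potency fitted for loss of correlation relative to DMSO vehicle wells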
Procedure, shortened: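 Extracellular firing from rat cortical networks on 48-well MEAs, DMSO-referenced, negative fitting direction. Compound present from plating to DIV12; mean pairwise correlation per well integrated over DIV5–12 recordings by trapezoidal AUC.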

[7] = UKN2_HCS_IMR90_neural_migration: University of Konstanz (UKN) Leist Lab Neural Crest Cell Migration Assay in human induced IMR90 Pluripotent Stem Cells (UKN2) (AID 2284204); details: actives raise or lower the signal
Procedure, shortened: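 iPSC-derived IMR90 neural crest cells on PLO/laminin/fibronectin were seeded around silicone stoppers; after stopper removal, migration in N2-S medium with EGF and FGF ran 24 h before 24 h chemical exposure. Calcein-AM/Hoechst high-content imaging; bidirectional fit versus DMSO.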

[8] = UKN4_HCS_LUHMES_neurite_outgrowth: University of Konstanz (UKN) Leist Lab Neurite Outgrowth Assay in human LUHMES cells (UKN4) (AID 2284206); details: actives raise or lower the signal
Procedure, shortened: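 Human LUHMES neuronal precursors, differentiated 2 days then replated without cAMP and GDNF, exposed to compounds for 24 h. Neurite area imaged by high-content microscopy after calcein-AM live staining; Hoechst H-33342 for viability; bidirectional fit versus DMSO.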

[9] = IUF_NPC1b_proliferation_BrdU_72hr: Leibniz Research Institute for Environmental Medicine (IUF) 72-hour Neural Progenitor Cell Bromodeoxyuridine (BrdU) Proliferation Assay (NPC1b) (AID 2284207)
Procedure, shortened: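 hNPC spheres (primary, GW 16-19 fetal cortex), single sphere/well, EGF+FGF medium; 72 h compound, no renewal; BrdU pulse last 16 h; luminescent ELISA; activity vs DMSO baseline; growth-factor withdrawal as positive control.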

[10] = IUF_NPC1a_proliferation_area_72hr: Leibniz Research Institute for Environmental Medicine (IUF) 72-hour Neural Progenitor Cell Proliferation Area Assay (NPC1a) (AID 2284208)
Procedure, shortened: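 Read-out: increase in sphere area over 72 h by automated phase-contrast imaging, fitted in positive direction versus DMSO baseline. One hNPC sphere (0.25-0.35 mm) per well in EGF/FGF medium; growth-factor withdrawal served as positive control.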

[11] = IUF_NPC1_viability_72hr: Viability Assessment at 72 hours in the Leibniz Research Institute for Environmental Medicine (IUF) Neural Progenitor Cell Proliferation Assay (NPC1) (AID 2284209)
Procedure, shortened: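 Single spheres (0.25-0.35 mm) of human fetal cortex-derived neural progenitor cells were grown in proliferation medium with EGF and FGF at 37C and 5% CO2. They were exposed for 72 h without renewal, and viability was read by alamar blue resorufin fluorescence.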

[12] = CCTE_Mundy_HCI_Cortical_Synap_Neur_Matur_NeuriteSpotCountPerNeuriteLength: CCTE's Synaptogenesis and Neurite Maturation Assay in rat cortical cells for Neurite Spot Count per Neurite Length, Mundy Lab (AID 2284210)
Procedure, shortened: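 Rat primary cortical cultures, glia arrested with AraC at DIV 5, were dosed with media change at DIV 7 and fixed at DIV 12. Synaptophysin puncta per MAP2-labelled neurite length were quantified by high-content imaging versus DMSO.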

[13] = CCTE_Mundy_HCI_Cortical_Synap_Neur_Matur_BPCount: CCTE's Synaptogenesis and Neurite Maturation Assay in rat cortical cells for Branch Point Count, Mundy Lab (AID 2284211)
Procedure, shortened: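 Rat primary cortical cultures, AraC added DIV 5; chemicals dosed DIV 7 through DIV 12. Fixed cells stained for MAP2, synaptophysin and Hoechst; neurite branch points counted by automated high-content imaging, fitted relative to DMSO.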

[14] = CCTE_Mundy_HCI_Cortical_NOG_NeuriteLength: CCTE's Neurite Outgrowth Assay in rat cortical cells for Neurite Length, Mundy Lab (AID 2284213);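 as to AC50: neurites imaged about 48 to 50 h after chemical exposure began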
Procedure, shortened: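 Neurite length was read by high-content imaging of βIII-tubulin-labelled neurites in rat primary cortical cultures. Activity was fitted relative to DMSO.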

[15] = CCTE_Mundy_HCI_Cortical_Synap_Neur_Matur_NeuriteLength: CCTE's Synaptogenesis and Neurite Maturation Assay in rat cortical cells for Neurite Length, Mundy Lab (AID 2284214)
Procedure, shortened: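 Rat primary cortical cultures, AraC added DIV 5, dosed DIV 7 through DIV 12 […]. Fixed, MAP2/synaptophysin immunostained with Hoechst; neurite length by high-content imaging, fitted in positive direction versus DMSO.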

[16] = CCTE_Mundy_HCI_Cortical_Synap_Neur_Matur_NeuriteSpotCountPerNeuron: CCTE's Synaptogenesis and Neurite Maturation Assay in rat cortical cells for Neurite Spot Count per Neuron Count, Mundy Lab (AID 2284215)
Procedure, shortened: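 Rat primary cortical cells received AraC at DIV 5, then chemicals with a media change at DIV 7, and were fixed at DIV 12. Synaptophysin puncta on MAP2-stained neurites per neuron were counted by high-content imaging, fitted relative to DMSO.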

[17] = CCTE_Mundy_HCI_Cortical_Synap_Neur_Matur_SynapseCount: CCTE's Synaptogenesis and Neurite Maturation Assay in rat cortical cells for Synapse Count, Mundy Lab (AID 2284218)
Procedure, shortened: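 Rat primary cortical cultures, AraC at DIV 5, chemical dosing DIV 7 to DIV 12 (288.33 h). Fixed cells stained for MAP2, synaptophysin and Hoechst; synapses per neuron counted by high-content imaging, loss of signal versus DMSO.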

[18] = CCTE_Mundy_HCI_hN2_NOG_NeuriteCount: CCTE's Neurite Outgrowth Assay in human hN2 cells for Neurite Count, Mundy Lab (AID 2284219; active = hit-call score of the fitted dose curve at least 0.9, where 1 is the maximum)
Procedure, shortened: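 In this morphology assay, hNP1-derived neurons received test chemical 2 h post-plating and were fixed two days later in warm paraformaldehyde/sucrose containing Hoechst 33342. Neurites, labelled by rabbit anti-βIII-tubulin (1:800) and Alexa Fluor-488 (1:500), were counted automatically.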

[19] = TAMU_PeakParms_SingleDonor1434_Chronotropy: Texas A&M University (TAMU) 1.5-hr Human Induced Pluripotent Stem Cell (iPSC)-derived Cardiomyocytes Calcium (Ca+2) Flux Assay for Cardiotoxicity: Chronotropy (changes in peak frequency) (AID 2284217); details: actives raise or lower the signal
Procedure, shortened: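 Using fluorescent Ca2+ flux, average beats per second are measured in human iPSC-derived cardiomyocytes treated 90 min (0.5% DMSO vehicle, 0.2–100 uM). Non-beating data points are removed; activity is modeled in both directions relative to DMSO controls.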

[20] = CCTE_Mundy_HCI_Cortical_NOG_NeuriteCount: CCTE's Neurite Outgrowth Assay in rat cortical cells for Neurite Count, Mundy Lab (AID 2284212);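 also: cells fixed about two days after chemical exposure began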
Procedure, shortened: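 Neurite number per cell from high-content imaging of betaIII-tubulin immunostaining, with Hoechst nuclear counterstain.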

CN(C)C(=O)NC1(c2ccccc2)CCN(CCC[C@]2(c3ccc(Cl)c(Cl)c3)CCCN(C(=O)c3ccccc3)C2)CC1
outcome [1]: inactive
outcome [2]: inactive

Cc1ccc(C(C)(C)C)c(O)c1
outcome [2]: inactive

CN(C)CCCN1c2ccccc2Sc2ccc(Cl)cc21
outcome [1]: inactive
AC50 [3]: 6.11 µM (active)
AC50 [4]: 15 µM (active)
outcome [2]: inactive
AC50 [5]: 5.4 µM (active)
AC50 [6]: 5.87 µM (active)
AC50 [7]: 8.89 µM (active)
AC50 [8]: 6.73 µM (active)
AC50 [9]: 4.53 µM (active)
AC50 [10]: 11.8 µM (active)
AC50 [11]: 18.8 µM (active)
AC50 [12]: 28.4 µM (active)
AC50 [13]: 12.8 µM (active)
AC50 [14]: 10.7 µM (active)
AC50 [15]: 12.8 µM (active)
AC50 [16]: 11.8 µM (active)
AC50 [17]: 11.8 µM (active)
AC50 [18]: 11 µM (active)

CCc1cc(C2=C(C(=O)O)N(c3ccccc3C(F)(F)F)S(=O)(=O)c3ccccc32)cc2c1OCO2
outcome [1]: inactive
outcome [2]: inactive

CCCC(=O)O
outcome [1]: inactive
outcome [2]: inactive

COC(=O)[C@H]1[C@H]2C[C@@H]3c4[nH]c5cc(OC)ccc5c4CCN3C[C@H]2C[C@@H](OC(=O)c2cc(OC)c(OC)c(OC)c2)[C@@H]1OC
outcome [1]: inactive
AC50 [4]: 10 µM (active)
outcome [2]: inactive
AC50 [5]: 5.56 µM (active)
AC50 [6]: 10 µM (active)
outcome [19]: inactive

COc1ccc(OC(F)(F)F)cc1CN[C@H]1CCCN[C@H]1c1ccccc1
outcome [1]: inactive
outcome [2]: inactive

CSc1ccc(Oc2ccc(S(N)(=O)=O)cc2CN(C)C)cc1C
outcome [1]: inactive

NC(=Nc1ccccc1)Nc1ccccc1
outcome [1]: inactive
outcome [2]: inactive

Nc1nc(=S)c2[nH]cnc2[nH]1
outcome [1]: inactive
outcome [2]: inactive
AC50 [19]: 89.6 µM (active)

OCC(CO)n1cnc(-c2ccc(F)cc2)c1-c1ccnc(Oc2ccccc2)n1
outcome [2]: inactive

Cc1cc(SC2=C(O)C[C@@](CCc3ccc(N)cc3)(C(C)C)OC2=O)c(C(C)(C)C)cc1CO
outcome [2]: inactive

CC(C)COC(=O)CCCCC(=O)OCC(C)C
outcome [1]: inactive
outcome [2]: inactive

O=C1OC(c2ccc(O)cc2)(c2ccc(O)cc2)c2ccccc21
outcome [1]: inactive

c1ccc2occc2c1
outcome [1]: inactive
outcome [2]: inactive

C/C=C/c1ccc(OC)cc1
outcome [1]: inactive
outcome [2]: inactive

Cc1cc(Cc2ccc(N)c(C)c2)ccc1N
outcome [1]: inactive
outcome [2]: inactive

O=C(O)CC(O)(CC(=O)O)C(=O)O
outcome [19]: inactive

CC(C)NCC(O)c1ccc(O)c(O)c1 (centres undefined)
outcome [1]: inactive
outcome [2]: inactive

O=C(O)CN(CC(=O)O)CC(=O)O
outcome [2]: inactive

CCc1nc(N)nc(N)c1-c1ccc(Cl)cc1
outcome [19]: inactive

Cc1c(C)c2c(c(C)c1O)CCC(C)(COc1ccc(CC3SC(=O)NC3=O)cc1)O2 (centres undefined)
outcome [1]: inactive

CN(C)C(=O)NC1(c2ccccc2)CCN(CC[C@@]2(c3ccc(F)c(F)c3)CN(C(=O)c3ccccc3)CCO2)CC1
outcome [1]: inactive
outcome [2]: inactive

O=C1NC(=O)C(c2ccccc2)(c2ccccc2)N1
outcome [3]: inactive
outcome [5]: inactive
outcome [6]: inactive
outcome [7]: inactive
outcome [8]: inactive
outcome [9]: inactive
outcome [10]: inactive
outcome [11]: inactive
outcome [12]: inactive
outcome [14]: inactive
outcome [15]: inactive
outcome [16]: inactive
outcome [17]: inactive
outcome [18]: inactive

CCN(CC)CCOc1ccc(C(=C(Cl)c2ccccc2)c2ccccc2)cc1
outcome [1]: inactive
outcome [2]: inactive

CC(=O)CC(c1ccccc1)c1c(O)c2ccccc2oc1=O (centres undefined)
outcome [4]: inactive
outcome [5]: inactive
outcome [6]: inactive
outcome [9]: inactive
outcome [10]: inactive
outcome [11]: inactive
outcome [12]: inactive
outcome [13]: inactive
outcome [20]: inactive
outcome [14]: inactive
outcome [15]: inactive
outcome [16]: inactive
outcome [17]: inactive

Oc1ccc(O)cc1
outcome [1]: inactive
outcome [2]: inactive

CCCCC(CC)COP(=O)(OCC(CC)CCCC)OCC(CC)CCCC (centres undefined)
outcome [2]: inactive

CC(N)=O
outcome [2]: inactive

O=C(N[C@@H](c1ccccc1)[C@@H]1CCCCN1)c1cccc(C(F)(F)F)c1Cl
outcome [1]: inactive
outcome [2]: inactive

Cc1occc(=O)c1O
outcome [19]: inactive

CC1=C(C)S(=O)(=O)CCS1(=O)=O
outcome [2]: inactive

OCC(O)CO
outcome [4]: inactive
outcome [5]: inactive
outcome [6]: inactive
outcome [8]: inactive
outcome [9]: inactive
outcome [10]: inactive
outcome [11]: inactive
outcome [12]: inactive
outcome [13]: inactive
outcome [20]: inactive
outcome [14]: inactive
outcome [15]: inactive
outcome [16]: inactive
outcome [17]: inactive
